Compound activity: PubChem BioAssay, National Center for Advancing Translational Sciences (NCATS)
DT40 TDP1 no CPT: qHTS for Inhibitors of human tyrosyl-DNA phosphodiesterase 1 (TDP1): qHTS in cells in absence of CPT | DT40 Tdp1-/- hTDP1 cells, no CPT, ATP luminescence, 48 h | AID 686978, 2013 | Potency, µM (doses to about 46.2 µM), without a hit: top-dose activity change, negative = growth inhibition, most hits filed as inhibitors | hit rate 15% among 420,000; note: nearly all actives have a fitted effect of over 55% in size
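Growth kinetics read by CellTiter-Glo luminescence after ≥48 hr at 37 °C. Cells: DT40 Tdp1-/- stably carrying human TDP1, 400 per well, compound exposure in the absence of CPT (DMSO vehicle).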
KB-V1 MDR tox: kills drug-selected multidrug resistant KB-V1 cells; KB-V1 MDR cells viability, CellTiter-Glo, 72 h; Potency, µM (titrated, usually from 46.1 µM), usual class: cytotoxic; hit rate 3.4% among 400,000; note: nearly all actives have a fitted effect of over 60% in size
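Cytotoxicity toward P-gp-expressing KB-V1 cells was determined as loss of CellTiter-Glo luminescence after 72 h at 37 degrees C. Compounds were tested in quantitative HTS format across a concentration range, with curves fitted to normalized data.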
HT1080 IDH1KD tx: kills HT-1080 cells with IDH1 knockdown; HT-1080 IDH1 knockdown viability, ATP luminescence, 48 h; Potency, µM (highest dose often 46.1 µM), inactives show at the top dose activity, negative = toxicity, hits mostly cytotoxic; hit rate 2% among 360,000;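 note: 0% = DMSO wells and -100% = cell-free medium wells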
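Luminescent ATP read-out (CellTiter-Glo, 10 min at room temperature) after 48 h compound exposure at 37 °C gave viability of IDH1-knockdown HT-1080 cells. Activity was normalised to DMSO and cell-free wells, then fitted as concentration-response curves.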
KB-3-1 tox: kills parental KB-3-1 adenocarcinoma cells | AID 1347075 | KB-3-1 viability, CellTiter-Glo ATP luminescence, 72 h | hit rate 1.4% among 400,000 | Potency, µM (series often up to 46.1 µM), actives largely listed as cytotoxic; note: nearly all actives have a fitted effect of over 60% in size
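Multi-concentration cytotoxicity screen in KB-3-1 cells grown in DMEM lacking phenol red with 10% FBS. After 72 h at 37 °C with compound, ATP-dependent luminescence was recorded.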
HT1080-NT tox: kills 2HG-producing HT-1080-NT fibrosarcoma cells | Potency, µM (doses to about 46.1 µM), inactives show at the highest dose activity, negative = less viability, actives largely listed as cytotoxic | hit rate 1.6% among 360,000 | HT-1080-NT fibrosarcoma viability, CellTiter-Glo ATP luminescence, 48 h;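 note: NT is the 2HG producing partner of a matched IDH1 knockdown line; 0% = DMSO-treated cells and -100% = media-only wells without cells; nearly all actives have a fitted effect of over 55% in size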
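HT-1080-NT fibrosarcoma cells (2HG-overproducing), 750 cells/well in RPMI with 5% FBS, dosed after 2 h and incubated 48 h at 37C. CellTiter-Glo luminescence normalized to DMSO and no-cell wells; concentration-response curves fitted and classed.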
TDP1 cell CPT: DT40-hTDP1 cell growth loss with CPT | chicken DT40 Tdp1-/-;hTDP1 cells + 20 nM CPT, ATP luminescence, 48 h | Potency, µM (doses to about 46.2 µM), for the others: at the top dose activity change, negative = growth inhibition, hits mostly inhibitors | hit rate 12% among 420,000; note: nearly all actives have a fitted effect of over 55% in size
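Chicken DT40 Tdp1-/- cells complemented with human TDP1, 400 cells/well, exposed to compounds plus 20 nM camptothecin for at least 48 h at 37 C; viability read as ATP content by CellTiter-Glo luminescence.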
* hit, by the source's call; i = inactive; ? = inconclusive; . = no result shown; ! = not active in a repeat; [ ] = dose if it differs, or a comment. Only some compounds are listed: those with a hit (about 19% of all), similar ones and a draw of the others. Calls come from the whole dose curve; as a rule, active = well fitted curve in the direction sought with a large enough effect; inconclusive = small, poorly fitted or top-dose-only effect, or another doubt; inactive = no such curve, though single readings can be large; an effect the other way counts as inactive or inconclusive. Unless noted, % is set by controls: 0 for no effect and ±100 for the full control effect; potency is the fitted concentration of half-maximal effect.

SMILES | DT40 TDP1 no CPT | KB-V1 MDR tox | HT1080 IDH1KD tx | KB-3-1 tox | HT1080-NT tox | TDP1 cell CPT
COc1cc(/C=C/C(=O)Nc2ccc(OC)c(S(=O)(=O)N3CCOCC3)c2)ccc1OC(F)F | 16µM* | ? | ? | ? | -13% | 18µM*
O=C(CCCN1C(=O)/C(=C/c2cccs2)SC1=S)NNC(=O)c1ccncc1 | ? | i | -11% | i | -10% | ?
Cc1ccc(C)c(OCC(=O)Nc2ccc(S(=O)(=O)Nc3ncccn3)cc2)c1 | 15% | i | -15% | i | -6% | -4%
CCN(CCCNC(=O)C1CCC(=O)N1Cc1ccc(C)cc1)c1cccc(C)c1 (configuration not stated) | 23µM* | i | -2% | i | -4% | 13µM*
O=c1c2cc(Cl)ccc2[nH]c(=S)n1Cc1ccccn1 | ? | i | 8% | i | 11% | 18µM*
COC(=O)c1cnn2c(C)c(Cc3c(C)cc(C)cc3C)c(C)nc12 | -20% | i | . | i | . | ?
CCC(C)NC(=O)CNC(=S)N(Cc1ccccc1F)C1CCCCC1 (configuration not stated) | ? | ? | 9% | i | 4% | 3%
COc1ccc2c(-c3ccccc3)cc(SCC(N)=O)nc2c1 | 21µM* | i | ? | i | ? | -27%
Cc1ccc(-n2c(C)nc3c(cnn3-c3ccccc3C)c2=O)cc1F | ? | i | . | i | . | ?
Cc1cc(Br)ccc1SCC(=O)OCC(O)=C(C#N)c1nc2ccccc2[nH]1 | 4.6µM* | ? | 7% | ? | 6% | 4.6µM*
CC(=O)Cc1nsc(NC(=O)c2ccc(Br)o2)n1 | 1.6µM* | i | 0%[9.24 µM] | i | -3% | ?
O=C(C[C@H]1C(=O)N(C2CCCCC2)C[C@@H]1c1ccccc1)Nc1ccc(Br)cc1 | ? | ? | 0% | i | -1% | -30%
COCCNc1ccc2cc(S(=O)(=O)N3CCCCC3)ccc2n1 | ? | i | . | i | . | -8%
CCOc1ccc(C2CC(=O)Nc3nc(SCc4ccccc4C)[nH]c(=O)c32)cc1OC (configuration not stated) | 15µM* | i | . | i | . | ?
Cc1ccc(S(=O)(=O)N(C(=O)c2ccncc2)c2ccc(OC(=O)c3ccncc3)c3ccccc23)cc1 | 5.2µM* | i | ? | i | ? | 2.6µM*
CCn1cc(C(=O)OCC(=O)Nc2ccc(C)c(Cl)c2)c(=O)c2ccc(C)nc21 | -5% | ? | . | i | . | -21%
O=C(c1cccs1)N(Cc1ccco1)c1nc(-c2ccc(F)cc2)cs1 | -30% | i | -23% | i | 0% | 1%
CN(C)C(=O)c1ccc(-c2ccc3ncnc(Nc4ccccc4)c3c2)cc1 | 1.5µM* | . | . | . | . | ?
CCc1cccc(C)c1NC(=O)CN1CCN(Cc2ccccc2Cl)S1(=O)=O | 26µM* | ? | . | i | . | ?
COC(=O)C1=C(C)N(Cc2ccccc2)C(=NCCN2CCOCC2)N[C@H]1CCc1ccccc1 | 23µM* | i | -13% | i | -1% | ?
Cc1ccc(S(=O)(=O)Nc2ccccc2N2CCOCC2)cc1 | ? | ? | 18µM* | 13µM* | 21µM* | 21µM*
Cc1cccc(NC(=O)c2ccc(F)c(S(=O)(=O)NCc3ccc4c(c3)OCO4)c2)c1 | -20% | . | . | . | . | -10%
COCCOC(=O)c1[nH]c2c(c1C)C(=O)CC(c1ccccc1)C2 (configuration not stated) | 0.92µM* | 0.73µM* | 1.3µM* | 0.92µM* | 1.6µM* | 0.65µM*
CCC(C)(C)NC(=O)c1ccc(S(=O)(=O)N(C)c2ccccc2OC)cc1 | -11% | i | 2% | i | 13% | -20%
Cc1oc2ncn(C)c(=O)c2c1C(=O)Nc1ccccn1 | 0% | ? | . | i | . | 16%
SMILES | DT40 TDP1 no CPT | KB-V1 MDR tox | HT1080 IDH1KD tx | KB-3-1 tox | HT1080-NT tox | TDP1 cell CPT
COc1ccccc1CNC(=O)c1ccc(CS(=O)(=O)c2c(Cl)cccc2Cl)o1 | ? | i | . | i | . | ?
COc1ccc(C)cc1NC(=O)CSc1nc2ccccc2nc1N1CC(C)OC(C)C1 (configuration not stated) | 26µM* | i | -12% | i | 9% | 23µM*
Cc1cc(C)nc(N2CCCC(C(=O)Nc3nnc(C)s3)C2)n1 (configuration not stated) | -4% | 18µM* | 8% | i | 0% | -7%
CCCC1(c2ccccc2)NC(=O)N(CC(=O)N(C)Cc2c(F)cccc2Cl)C1=O (configuration not stated) | ? | ? | 3% | i | 0% | ?
N/C(=N\OS(=O)(=O)c1ccc(Cl)cc1)c1ccccn1 | 16µM* | ? | -11% | ? | -6% | ?
O=C(CC(c1cccs1)N1Cc2ccccc2C1=O)Nc1cccc(F)c1 (configuration not stated) | ? | ? | . | i | . | ?
COc1ccc(C(=O)Nc2ccccc2C(=O)N/N=C/c2ccncc2)cc1OC | 16µM* | ? | 26µM* | ? | 26µM* | 16µM*
COc1cccc(C(=O)NCCS(=O)(=O)N(C)C2CCCCC2)c1 | -14% | 12µM* | 16% | i | 4% | 7%
CCOC(=O)N(C(=O)c1ccccc1)c1ccccc1 | ? | i | . | i | . | ?
O=C(NCc1ccncc1)c1nc(-c2ccc(C(F)(F)F)cc2)no1 | 8.2µM* | ? | ? | ? | -10% | 15µM*
Cc1ccc(-n2nnnc2SC(C)C(=O)NCC(=O)Nc2ccc(F)c(F)c2F)c(C)c1 (configuration not stated) | 15µM* | i | -14% | i | -12% | 18µM*
COc1ccc(-c2cc(C(=O)Oc3ccc(Br)cc3)c3ccccc3n2)cc1 | -28% | i | . | i | . | -18%
CCOc1ccc(S(=O)(=O)N2CCCCC2)cc1NC(=O)C1CCCC1 | ? | ? | -1% | i | -2% | -30%
COc1cccc(CNC(=O)CCCn2ncn3c(cc4occc43)c2=O)c1OC | 2% | i | . | i | . | -22%
